Source: PubChem
mcGAS RapidFire: blocks mouse cGAS cGAMP production. recombinant mouse cGAS, cGAMP by RapidFire MS. inhibition, % at 12.5 µM. hit rate 0.18% among 130,000. Q8C6L5;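 active = inhibition of cGAS enzyme activity at or above 60%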;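 note: enzyme stimulated by 45 bp dsDNA with ATP and GTP substrates; cGAMP share of summed cGAMP plus half ATP and half GTP signals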
Target sequence (Q8C6L5 whole entry, looked up): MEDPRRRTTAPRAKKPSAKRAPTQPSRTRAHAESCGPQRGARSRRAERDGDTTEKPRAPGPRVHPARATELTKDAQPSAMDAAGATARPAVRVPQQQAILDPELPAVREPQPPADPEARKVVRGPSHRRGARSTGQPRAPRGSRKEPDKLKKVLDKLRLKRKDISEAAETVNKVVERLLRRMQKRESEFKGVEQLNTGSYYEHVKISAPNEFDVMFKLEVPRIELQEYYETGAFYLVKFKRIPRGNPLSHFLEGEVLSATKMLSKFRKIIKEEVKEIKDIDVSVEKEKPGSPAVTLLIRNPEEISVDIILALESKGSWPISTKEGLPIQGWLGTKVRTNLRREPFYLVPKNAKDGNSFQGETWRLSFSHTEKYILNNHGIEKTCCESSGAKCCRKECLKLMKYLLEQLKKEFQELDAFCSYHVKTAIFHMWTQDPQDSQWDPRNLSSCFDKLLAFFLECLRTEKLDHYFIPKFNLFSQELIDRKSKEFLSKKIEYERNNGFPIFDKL
Numbers stand for hits; n = inactive; ! = repeats disagree. The sample as a whole holds a higher share of hits than the screen did.

SMILES	mcGAS RapidFire
CC(CC#N)Sc1ccccc1NC(=O)C1CC(=O)N(CC2CC2)C1 (centres undefined)	65.7
O=C(CSCc1ccccc1)c1ccccc1Br	n
O=C(O)c1ccccc1CN1CCCCC1CCn1cccn1 (centres undefined)	n
C#CCN(CC#CC)CC(O)COc1ccc(F)cc1 (centres undefined)	n
NC(Cc1ccc(O)cc1)C(=O)O (centres undefined)	n
CC(C)(C)C(NS(=O)(=O)c1ccc(F)cc1)c1ccccc1 (centres undefined)	n
O=C(c1ncccc1O)N1CCCC(N2CCOCC2)C1 (centres undefined)	n
CN1CCCC(C(=O)Nc2ccc(Cl)c(Cl)c2)CC1 (centres undefined)	n
CC(C)C(NS(=O)(=O)c1cccc(Cl)c1)C(=O)N1CCN(c2ccccc2)CC1 (centres undefined)	n
CCCC(C)(C)C(=O)N1CCC1(C)C(=O)NCc1ccc2c(c1)OCO2 (centres undefined)	n
N[C@@H](Cc1cc(-c2ccc(Cl)cc2Cl)cc(CP(=O)(O)O)c1O)C(=O)O	70
S=c1[nH]nc(-c2ccccc2Cl)o1	n
CCN(CC)C(=S)SSC(=S)N(CC)CC	76!
Cc1ccc(NC(=O)CCn2nc3ccccn3c2=O)cc1F	n
Clc1ccc(Oc2ccnc3cc(Cl)ccc23)cc1	n
CCN1C(=O)C(=Cc2cc(C)n(CC(F)(F)F)c2C)SC1=S	n
O=C(O)C1CSC(c2cc(Br)c(O)c(Br)c2)N1 (centres undefined)	87
CC(C)C(NCc1nnnn1-c1ccccc1)c1cccs1 (centres undefined)	n
S=c1[nH]nc(-c2sc3ccccc3c2Cl)o1	92
CN(Cc1ccccc1)C(=O)CCC1CCN(C(=O)Cc2c[nH]c3ccccc23)CC1	n
O=S(=O)(c1ccccc1NC(C1CC1)C1CC1)C(F)(F)F	n
Cc1cccnc1NC(=O)NC1(c2ccc(F)cc2)CCC1	78
O=S(=O)(c1cc(Cl)cc(Cl)c1)N1CC2C3CCC(C3)C21 (centres undefined)	n
CCCc1noc(C(C)N2CCCN(C(=O)c3ccccc3Cl)CC2)n1 (centres undefined)	76
Nc1ccc2c(c1N)C(=O)c1ccccc1C2=O	n
SMILES	mcGAS RapidFire
Cc1ccc(F)c(-c2cc(N3CCOCC3)ncn2)c1	n
CNC(=O)c1nc(CN2CCOC(CCCC(C)C)C2)no1 (centres undefined)	n
Cn1cc(NC(=O)NC2CCN(c3cccc(Cl)c3)C2)cn1 (centres undefined)	n
COC(=O)c1c(N2C(=O)C=CC2=O)sc2c1CCCC2	91
CC(C)(C)/[N+]([O-])=C/c1ccc(S(=O)(=O)O)cc1S(=O)(=O)O	n
COCc1cccc(-c2ccc3c(c2)COCC(=O)N3CCN2CCOCC2)c1	n
COC(=O)c1c(C)nsc1NC(=O)N1CCCC(CNC(N)=O)C1 (centres undefined)	n
COCCNC(=O)c1ccc(OC2CCN(C(=O)c3ccsc3)CC2)c(Cl)c1	n
C=CCOC(=O)C1C(C)=Nc2nc(SCCCC)[nH]c(=O)c2C1c1cccs1 (centres undefined)	n
Cc1cc(-n2nc(N)nc2N)n2ncnc2n1	n
Cc1nc2n(n1)C(=O)C(C(c1cccc(F)c1)N1CCC(C(N)=O)CC1)S2 (centres undefined)	n
O=C(O)C1=CC(=C(c2ccc(O)c(C(=O)O)c2)c2ccc(O)c(C(=O)O)c2)C=CC1=O	95
COC(=O)Oc1cc2oc(=O)sc2cc1Br	n
CCCNC(=O)N1CCC2(CC1)NC(CC(C)C)C(=O)N2CCc1ccccn1 (centres undefined)	n
CSc1c(C#N)c(SCC(=O)c2cc3ccccc3oc2=O)[nH]c(=O)c1C#N	94
N#CCC(=O)Nc1sc2c(c1C(N)=O)CCCC2	91
COC(=O)c1nc2n(n1)-c1ccccc1S(=O)(=O)N2	91.3
CCCCCCCCCCCC[N+](C)(C)CCOc1ccccc1	n
CN(C)C(=O)C1CCCN1Cn1[nH]c(-c2ccccc2)nc1=S (centres undefined)	n
COc1cc(CSc2nnnn2-c2ccccc2)ccc1OC(F)F	n
Fc1ccccc1N1CCN(Cn2[nH]c(-c3ccccc3)nc2=S)CC1	n
Clc1ccc2c(Oc3ccc(Br)cc3)ccnc2c1	n
CCC(=O)N(c1nnc(SC(C)C(=O)NC2CCCC(C)C2C)s1)C1CC1 (centres undefined)	n
COc1ccc(CNc2c[nH]c(=O)cc2C)cc1OCCCC#N	83
CCc1cc2c(=O)n(Cc3ccco3)c(SCC#N)nc2s1	n
SMILES	mcGAS RapidFire
COC(=O)NCC(=O)N1CCC(c2nc3cc(Cl)ccc3o2)CC1	n
Cc1nn(CC(=O)c2ccc(Cl)cc2Cl)c(C)[n+]1N	n
CC(=O)[C@]1(O)Cc2c(O)c3c(c(O)c2[C@@H](O[C@H]2C[C@H](N)[C@H](O)[C@H](C)O2)C1)C(=O)c1ccccc1C3=O	90.4
CCSc1nnc2c3ccccc3n(C)c2n1	n
COc1ccc(C(Nc2cccc(F)c2C#N)c2nccn2C)cc1 (centres undefined)	n
COc1ccc(NC(=O)c2cn(-c3cc(N4CCCCC4)ncn3)cn2)cc1F	n
COc1ccc(C(Cl)Cl)c(C(=O)O)c1	n
C=CCNS(=O)(=O)c1cccc(C(=O)N(C)CCCC)c1	n
COc1cc(C=C2C(=O)N(C)C(=O)N(C)C2=O)ccc1O	n
CCNC(=O)C1(C)CCN1CCC(=O)c1ccc(Br)cc1 (centres undefined)	n
COc1ncccc1NC(=O)NC1(c2ccc(Cl)cc2)CCC1	n
Cn1c(=O)c([N+](=O)[O-])c(Nc2ccc(Cl)cc2)c2ccccc21	n
CC(NC(=O)C1CCN(C)C(=O)C1)c1nc2ccccc2n1C(C)C (centres undefined)	n
O=C(Nc1ccc(Oc2ccccc2)nc1)C1CCN(C(=O)c2cnsn2)CC1	n
CCCc1cc(=O)[nH]c2n[nH]c(=S)n12	n
O=C(Nc1ccc2scnc2c1)C1CC(=O)N(CC2CC2)C1 (centres undefined)	n
Cc1ccc(N2C(=O)N(c3cccc(C)c3)C3CS(=O)(=O)CC32)cc1 (centres undefined)	n
CN(CC(N)=O)S(=O)(=O)c1c(Cl)ccc2c(Cl)ccnc12	n
CCN(CC)c1n[nH]c(-c2cccc(Cl)c2)n1	n
COC(=O)Cn1c(=O)c2c(nc3n2CCN3c2ccc(C)cc2C)n(C)c1=O	n
COc1ccccc1-c1ccc(C(=O)N2CCN(C)C(C)C2)cc1 (centres undefined)	n
Cc1ccc(-c2cc(C(=O)Nc3cnn(C45CC6CC(CC(C6)C4)C5)c3)no2)cc1	n
COc1cccc2c1C(=O)c1c(O)c3c(c(O)c1C2=O)C[C@@](O)(C(=O)CO)C[C@@H]3O[C@H]1C[C@H](N)[C@H](O)[C@H](C)O1	95.8
CNC(=O)c1ccc(-c2ccc(OC)c3ncccc23)s1	n
CCC1CN(C(=O)CN(Cc2cscn2)c2ccccc2)CCO1 (centres undefined)	n
SMILES	mcGAS RapidFire
Cc1cc(Cl)ccc1N=Cc1nc(-c2ccccc2Br)oc1O	n
COc1cc(/C=C/c2ccc(O)c(OC)c2)ccc1O	n
N#Cc1cc2[nH]c3ccccc3c2n(-c2ccc([N+](=O)[O-])cc2)c1=N	n
CSC1(CNC(=O)c2ccc(Oc3ccccc3)nc2)CCOCC1	n
COc1ccccc1CN(Cc1ccc2[nH]ccc2c1)C1CC1	n
O=S(=O)(O)CC(S)CS (centres undefined)	87
Cc1noc(CN(CCO)C2CCCCC2)n1	n
Cc1ccc(CNC(=O)C2CSCN2C(=O)c2ccccc2)cc1 (centres undefined)	n
